NCOA2 inhibitor = inhibition of GAL4-SRC2 driven luciferase reporter, primary screen, SRC2 inhibitor project, cell-based, luminescence | Nuclear receptor coactivator 2 (Homo sapiens), Q15596 | HEK293 GAL4-SRC2 luciferase reporter | inhibition, % at 9 µM | 370,000 tested, 0.17% active;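 active = inhibition above the mean inhibition of all tested compounds plus 3 SD, set per campaign, cut at about 52% in these data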
NR2F2 inh = NR2F2 transcriptional activity inhibitors, primary screen, cell-based, luciferase reporter, HEK293T, luminescence; inhibition, % at 8.6 µM; HEK293T NGFI-A luciferase reporter; 370,000 tested, 0.7% active; COUP transcription factor 2 (Homo sapiens), P24468; AID 686940, 2013;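 active = inhibition above a per-plate cutoff, mean inhibition of test wells between control levels plus 3 SD, cut at about 38% in these data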;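 also: cells cotransfected with COUP-TFII expression vector driving the NGFI-A reporter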
NCOA3 inh = SRC3 coactivator transcriptional activity inhibitors, primary screen, cell-based, luminescence | Nuclear receptor coactivator 3 (Homo sapiens), Q9Y6Q9 | inhibition, % at 3.6 µM | 360,000 tested, 0.17% active | AID 588352, 2011 | HEK293 GAL4-SRC3 luciferase reporter;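 active = inhibition above a per-campaign cutoff, the mean of all compounds plus 3 SD, cut at about 60% in these data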;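 also: higher means less SRC3-driven luciferase light from the GAL4 reporter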
NCOA1 inh = SRC1 coactivator transcriptional activity inhibitors, primary screen, cell-based, luminescence | Nuclear receptor coactivator 1 (Homo sapiens), Q15788 | HEK293 GAL4-SRC1 luciferase reporter | inhibition, % at 3.6 µM | 360,000 tested, 0.12% active;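 active = inhibition above the campaign mean plus 3 SD, with each screening campaign given its own cutoff, cut at about 60% in these data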
NR5A2 inv ag = LRH-1 (NR5A2) inverse agonists, primary screen, cell-based, luminescence, HEK293T, StAR-luciferase reporter; 360,000 tested, 0.13% active; LRH-1 transfected, 24 h; inhibition, % at 3.6 µM;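 active = inhibition above the mean inhibition of all tested compounds plus 3 SD, cut at about 73% in these data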
Target sequence (O00482 whole entry, looked up): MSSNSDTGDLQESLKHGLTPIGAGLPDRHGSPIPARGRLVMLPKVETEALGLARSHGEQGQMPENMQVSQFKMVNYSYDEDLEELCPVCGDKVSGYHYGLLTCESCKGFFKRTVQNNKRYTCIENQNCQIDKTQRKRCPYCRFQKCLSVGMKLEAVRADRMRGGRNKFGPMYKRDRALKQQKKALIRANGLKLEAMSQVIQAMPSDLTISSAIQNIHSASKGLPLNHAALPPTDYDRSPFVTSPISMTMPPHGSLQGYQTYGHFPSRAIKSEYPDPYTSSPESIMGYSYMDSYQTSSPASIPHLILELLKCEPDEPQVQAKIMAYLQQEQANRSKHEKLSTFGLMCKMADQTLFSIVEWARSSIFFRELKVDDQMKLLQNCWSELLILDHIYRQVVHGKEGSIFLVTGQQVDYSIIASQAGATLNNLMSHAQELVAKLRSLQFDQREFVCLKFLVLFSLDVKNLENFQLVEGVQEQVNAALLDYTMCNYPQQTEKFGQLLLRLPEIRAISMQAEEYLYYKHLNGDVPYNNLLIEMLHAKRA
VP16 Luc counter = Gal4-VP16 luciferase reporter inhibitors, counter-screen for COUP-TFII antagonist project, cell-based, luminescence, HEK293; 2,500 tested, 25% active; inhibition, % at 8.5 µM; shares compounds with NR2F2 inh; in the data active = inhibition above about 13%
NR2F2 inh conf = NR2F2 transcriptional activity inhibitors, confirmation, cell-based, luciferase reporter, HEK293, triplicate. shares compounds with NR2F2 inh. HEK293 NGFI-A luciferase reporter, luminescence. inhibition, % at 8.5 µM. 2,500 tested, 45% active;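 active = mean inhibition over three repeats above a set limit taken from the earlier primary screen, cut at about 38% in these data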
Of the large screens only hits and unclear results are named; the others gave an inactive call (follow-up assays come after a bar, where shown). Most compounds without a hit are left out; they make up all but 0.83% or so of the library.

O=C(CN1C(=O)[C@@H](Cc2ccc(O)cc2)N=C(c2ccccc2)c2ccccc21)NC1CCCCC1	none (no result: NCOA3 inh, NCOA1 inh, NR5A2 inv ag)
Cc1cc([N+](=O)[O-])c2ccccc2[n+]1[O-]	NCOA1 inh 62.6 (no result: NCOA2 inhibitor, NR2F2 inh)
C=C1C(=O)OC2CC(C)C3C=CC(=O)C3(C)C(O)C12 (configuration not stated)	NR5A2 inv ag 80.6 (no result: NCOA2 inhibitor, NR2F2 inh)
COc1cc2cc(C(=O)N3CC(COS(C)(=O)=O)c4ccc(O)cc43)[nH]c2c(OC)c1OC (configuration not stated)	NCOA3 inh 94.5, NCOA1 inh 89.6 (no result: NCOA2 inhibitor, NR2F2 inh)
Cc1ccc(-c2cc(-c3ccc(C)cc3)[n+](-c3ccc(C(=O)O)cc3)c(-c3ccc(C)cc3)c2)cc1	none
CC12CC[C@H]3[C@@H](CCC4(O)C[C@H](O)CCC34/C=N/NC(=O)Cc3ccccc3)C1(O)CCC2C1=CC(=O)OC1 (some centres not stated)	none
CCOC(=O)[C@]12Cc3cc(C)ccc3[C@H]1N(C1CCCCC1)C(=O)c1ccccc12	none (no result: NCOA3 inh, NCOA1 inh)
O=[N+]([O-])c1ccc(N(CCO)CCO)c2c1no[n+]2[O-]	NCOA2 inhibitor 57.6, NCOA3 inh 67.3, NR5A2 inv ag 83.5
CC=CC(C)=CC(C)C(=O)CC(O)CC1CC(=O)NC(=O)C1 (configuration not stated)	NR2F2 inh 39.4
Cc1nc2c(=O)n(C)c(=O)nc-2n(C)n1	NCOA2 inhibitor 74.7, NR2F2 inh 64.4, NCOA3 inh 91.6, NCOA1 inh 86.6, NR5A2 inv ag 94.8
C=C1C(=O)O[C@H]2[C@H]1[C@H](OC(=O)CC(=O)O[C@@H]1C[C@@H](C)[C@@H]3C=CC(=O)[C@@]3(C)[C@H]3OC(=O)C(=C)[C@H]13)C[C@@H](C)[C@H]1C=CC(=O)[C@]12C	none
C[C@H]1[C@@H](OS(=O)(=O)O)C[C@@H]2C[C@H]([C@@H](O)c3cc(=O)[nH]c(=O)[nH]3)NC3=NC[C@H]1N32	NR5A2 inv ag 99.5 (no result: NCOA2 inhibitor, NR2F2 inh)
COc1ccc([C@@H]2C[C@H]3[C@@H](CN2)CON3C)cc1	none (no result: NCOA3 inh, NCOA1 inh, NR5A2 inv ag)
C[C@H]1CCC[C@@H](O)CCC/C=C/c2cc(O)cc(O)c2C(=O)O1	NCOA3 inh 63.8
CC12CCC(O)CC1CCC1C2CCC2(C)C(C3=CC(=O)OC3)C(O)CC12O (configuration not stated)	NR2F2 inh 50.8, NCOA3 inh 67.3, NR5A2 inv ag 85.9
CCN1/C(=C/C=C/C2=[N+](CC)c3ccccc3C2(C)C)C(C)(C)c2ccccc21	NR2F2 inh 92.0, NCOA3 inh 82.3, NCOA1 inh 71.7, NR5A2 inv ag 98.5 | VP16 Luc counter 42.4 | NR2F2 inh conf 90.0
Cc1ccc(C[n+]2c(-c3ccc(C)cc3)cc(-c3ccc(C)cc3)cc2-c2ccc(C)cc2)cc1	NCOA3 inh 82.6, NCOA1 inh 68.4, NR5A2 inv ag 95.3 (no result: NCOA2 inhibitor, NR2F2 inh)
COC(=O)C1=C[C@H]([C@@H](C)[C@H](OC)c2ccccc2Br)[C@@H]2[C@H]1c1ccccc1N2C	none (no result: NCOA3 inh, NCOA1 inh, NR5A2 inv ag)
C=C1C(=O)O[C@@H]2C[C@@H](C)[C@@H]3C4OC4C(=O)[C@@]3(C)[C@@H](O)[C@H]12 (some centres not stated)	NCOA2 inhibitor 77.5, NR2F2 inh 68.2
C[C@H]1CCC/C=C/C2C[C@H](O)CC2[C@H](O)/C=C/C(=O)O1 (some centres not stated)	NCOA3 inh 66.9, NR5A2 inv ag 89.3 (no result: NCOA2 inhibitor, NR2F2 inh)
COc1ccc(-[n+]2c(-c3ccccc3)cc(-c3ccc(C)cc3)cc2-c2ccccc2)cc1	NR2F2 inh 76.9, NCOA3 inh 78.5, NCOA1 inh 66.1, NR5A2 inv ag 86.2
N#CCC[C@@H]1CC[C@]2(CCCN(Cc3ccccn3)C2)O1	none (no result: NCOA3 inh, NCOA1 inh, NR5A2 inv ag)
Cc1cc(N2CCNC[C@H]2C)ccc1N1CC[C@H](O)C1	none (no result: NCOA3 inh, NCOA1 inh, NR5A2 inv ag)
CCOC(=O)CC[C@@H]1CC[C@]2(CCCN(Cc3cccnc3)C2)O1	none (no result: NCOA3 inh, NCOA1 inh, NR5A2 inv ag)
CN1CCN(c2ccc(S(C)(=O)=O)cc2[N+](=O)[O-])CC1	none
CC1(C)C(C(=O)N2CCN(c3ccc(Cl)cc3)CC2)C1(C)C	none
C=C1C(=O)O[C@H]2C[C@@H](C)[C@@H]3C=CC(=O)[C@@]3(C)C[C@H]12	NCOA2 inhibitor 72.3 (no result: NCOA3 inh, NCOA1 inh, NR5A2 inv ag)
CC(=O)O[C@H]1[C@H]2O[C@]23[C@@H]2CC[C@]4(O)C[C@@H](O)CC[C@]4(C)C2CC[C@]3(C)[C@H]1c1ccc(=O)oc1 (some centres not stated)	NCOA3 inh 88.6, NCOA1 inh 86.2, NR5A2 inv ag 99.6 (no result: NCOA2 inhibitor, NR2F2 inh)
CC(C)(C)NC(=O)C1CN=C(c2ccccc2)c2cc(Cl)ccc2N1C(=O)C1CCC1 (configuration not stated)	none (no result: NCOA3 inh, NCOA1 inh, NR5A2 inv ag)
C=C1C(=O)C(C)=C2C(=O)N3Cc4[nH]c5ccccc5c4CC3(C(=O)OC)C12 (configuration not stated)	none (no result: NCOA3 inh, NCOA1 inh, NR5A2 inv ag)
COC(=O)C1CN(C#N)N(c2ccc(Cl)cc2)C12c1ccccc1-c1ccccc12 (configuration not stated)	NCOA3 inh 72.6 (no result: NCOA2 inhibitor, NR2F2 inh)
C=CCN(CC#CCO)Cc1ccc(OC)cc1OC	none (no result: NCOA3 inh, NCOA1 inh, NR5A2 inv ag)
CC(C)C(C(=O)NC(C)(C)C)N1C(=O)CN=C(c2ccccc2)c2ccccc21 (configuration not stated)	none (no result: NCOA3 inh, NCOA1 inh, NR5A2 inv ag)
CN1CCN(c2ccc([N+](=O)[O-])c3no[n+]([O-])c23)CC1	NCOA2 inhibitor 93.7, NR2F2 inh 98.0, NCOA3 inh 93.9, NCOA1 inh 95.9, NR5A2 inv ag 93.5 | VP16 Luc counter 96.0 | NR2F2 inh conf 108.9
CCCC(=O)N1c2ccc(Cl)cc2C(c2ccccc2)=NCC1C(=O)NC(C)(C)C (configuration not stated)	none (no result: NCOA3 inh, NCOA1 inh, NR5A2 inv ag)
CCCC[C@@H](C)C[C@@H](C)C(=O)N(C)[C@@H](CC(C)C)C(=O)N[C@H](C(=O)N(C)[C@H](C(=O)N1C[C@@H](O)C[C@H]1C(=O)N1C(=O)C=C[C@@H]1C)C(C)C)C(C)OC(C)=O (some centres not stated)	NR5A2 inv ag 75.3 (no result: NCOA2 inhibitor, NR2F2 inh)
C[C@H]1CCC[C@H](O)CCCCCc2cc(O)cc(O)c2C(=O)O1	none
CCOC(=O)[C@]12Cc3c(cc(OC)c(OC)c3OC)[C@H]1N(C1CCCCC1)C(=O)c1ccccc12	NR2F2 inh 59.9 (no result: NCOA3 inh, NCOA1 inh)
CC(C)C[C@H]1N=C(c2ccccc2)c2ccccc2N(CC(=O)NC(C)(C)C)C1=O	none (no result: NCOA3 inh, NCOA1 inh, NR5A2 inv ag)

Screening results: PubChem BioAssay, The Scripps Research Institute Molecular Screening Center
